Out of some 420,000 compounds screened, about 64,000 (15%) were called active. Roughly 27% stayed inconclusive and do not appear here. The call rests on the fitted dose curve; in most records, active means well fitted inhibition curve with a large enough effect; inconclusive means small, poorly fitted or top-dose-only effect; inactive means flat fitted curve, though single readings scatter. Only a sample is shown. Where a call stands in place of a potency, no number is given.
Test: qHTS for Inhibitors of human tyrosyl-DNA phosphodiesterase 1 (TDP1): qHTS in cells in absence of CPT; further: nearly all actives have a fitted effect of over 55% in size
Conditions: DT40 Tdp1-/- hTDP1 cells, no CPT, ATP luminescence, 48 h; activity change, negative = growth inhibition: at 46.2 µM (top of the series)
Method in brief: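 Cells were dispensed at 400 per well, compounds added by pin tool, plates incubated ≥48 hr at 37 °C, then CellTiter-Glo added for 30 min at room temperature before luminescence reading. Line: DT40 Tdp1-/- complemented with hTDP1; camptothecin omitted.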
With `Cc1ccc(CNC(=O)COc2ccc(S(=O)(=O)NC(C)C)cc2)cc1` the Potency was “inactive”. For `O=C(NC1Cc2ccccc2C1)c1cc(COc2cccc(C(F)(F)F)c2)on1`, the Potency was “inactive”. With `CCCCCCCCCCCCN1C(=O)CSC1c1cccnc1` (stereo not drawn) the Potency was 16.4 µM (active). In the case of `CC(C)(C)C(=O)CCN1C(=O)C2(OCCO2)c2ccccc21`, the Potency is reported as “inactive”. In the case of `S=C(Nc1cccnc1)Nc1ccccn1`, the Potency is reported as “inactive”. For `CSc1nnc(-c2ccc(C(F)(F)F)cn2)o1`, the Potency was “inactive”. With `O=C(Nc1c(Br)cc2c(c1Br)Cc1ccccc1-2)C(F)(F)F` the Potency was “inactive”. For `COc1ccc(C(=O)Nc2cc(C)ccc2NC(=O)COc2ccccc2)cc1`, the Potency was “inactive”. For `COc1cccc(CC(=O)Nc2nc(-c3ccc(OC)c(OC)c3)cs2)c1`, the Potency was 18.4 µM (active). For `Cc1ccc(NC2(C#N)C(=O)Nc3ccccc32)cc1` (stereo not drawn), the Potency was “inactive”. In the case of `COc1ccc(C(=O)Oc2cc(/C=N/NS(=O)(=O)c3ccc(C)cc3)ccc2OC)cc1`, the Potency is reported as “inactive”. For `O=C(O)CSc1nnc(-c2ccc3c(c2)OCO3)n1-c1ccccc1`, the Potency was “inactive”. In the case of `Cc1nn(-c2ccc(N3CCCCC3)nn2)c(C)c1CCC(=O)NCc1ccccc1F`, the Potency is reported as “inactive”. In the case of `CCCCn1c(SCC(=O)N2CCC(C(=O)OCC)CC2)nc2cc(S(N)(=O)=O)ccc21`, the Potency is reported as “inactive”. For `Cc1ccc(OCC(=O)Nc2ccccc2C(=O)NC2CC2)cc1C`, the Potency was “inactive”. In the case of `CN1CCN(c2ccc(NC(=O)c3ccc4c(c3)OCCO4)cc2Cl)CC1`, the Potency is reported as “inactive”. In the case of `CCn1c(C(O)c2cc(OC)ccc2OC)nc2ccccc21` (stereo not drawn), the Potency is reported as “inactive”. For `COc1ccc(-n2c(C)nn(CC3CC3)c2=O)cc1`, the Potency was “inactive”. In the case of `O=C(O)c1ccc2c(=O)n3c(nc2c1)/C(=C/c1ccc(Cl)c([N+](=O)[O-])c1)CC3`, the Potency is reported as “inactive”. In the case of `COc1cccc(CNCCSc2nnnn2C)c1OCc1ccccc1Cl`, the Potency is reported as 20.6 µM (active). For `CCOc1ccc(C(C)NC(=O)CN2C(=O)NC3(CCCCC3)C2=O)cc1OCC` (stereo not drawn), the Potency was “inactive”. In the case of `COc1ccc(N2C(=O)C(Cc3ccccc3)NC2=S)cc1` (stereo not drawn), the Potency is reported as “inactive”. For `COc1ccc(F)cc1S(=O)(=O)Nc1ccc2c(c1)OCO2`, the Potency was “inactive”. For `Cc1ccc(-n2c(SCC(=O)Nc3ncc(Cl)cc3Cl)nc3ccccc32)cc1`, the Potency was 13 µM (active). With `O=C1CCC(C(=O)N2CCCCO2)CN1Cc1cccc(C(F)(F)F)c1` (stereo not drawn) the Potency was “inactive”. In the case of `CC1(C(=O)O)CCCN(C(=O)/C=C/c2ccccc2)C1` (stereo not drawn), the Potency is reported as “inactive”. With `CN(C)N1C(N)=C(C#N)C(c2ccc(Br)cc2)C2=C1CCCC2=O` (stereo not drawn) the Potency was “inactive”. For `O=C(O)CCn1c(Cc2ccccc2)nc2ccccc21`, the Potency was “inactive”. For `O=C(NCc1ccncc1)c1ccc(NS(=O)(=O)c2cccc([N+](=O)[O-])c2)cc1`, the Potency was “inactive”. With `O=C(Nc1cccc2cccnc12)c1cccc(N2C(=O)CCC2=O)c1` the Potency was “inactive”. For `Cc1[nH]n(C)c(=O)c1N=Nc1ccc(S(C)(=O)=O)cc1`, the Potency was “inactive”. With `CN(C)CCNC(=O)Cc1ccc([N+](=O)[O-])cc1` the Potency was “inactive”. In the case of `O=C(NCCCn1ccnc1)C(=O)c1cn(CC(=O)N2CCCCCC2)c2ccccc12`, the Potency is reported as “inactive”. In the case of `CCOc1ccc(NC(=O)c2ccc(CSc3nnnn3C)cc2)cc1`, the Potency is reported as “inactive”. With `O=C(Nc1ccccc1Cl)Nc1cccc2cccnc12` the Potency was “inactive”. In the case of `C=CCO/N=C(\C)c1c(O)c(C)c(-c2ccccc2)n(-c2ccccc2)c1=O`, the Potency is reported as “inactive”. In the case of `COc1ccc(C(=O)Nc2ccc(C3(C#N)CCCC3)cc2)cc1OC`, the Potency is reported as 23.1 µM (active). With `CC1(C)C2CC=C(/C=N/NC(=O)C3CC3)C1C2` (stereo not drawn) the Potency was “inactive”. With `CCOC(=O)c1[nH]c2ccc(C)cc2c1N=C(C)N(C)C` the Potency was “inactive”. With `COc1ccccc1Oc1ccc(N2CC(C(=O)OCC(=O)c3ccc(F)cc3)CC2=O)cc1` (stereo not drawn) the Potency was “inactive”. With `NC(=O)C1CC(=O)N(c2ccc(OCC(=O)NCc3ccccc3)cc2)C1` (stereo not drawn) the Potency was “inactive”. For `Cc1nc(NC(=O)C23CCC(C)(C(=O)O2)C3(C)C)sc1C` (stereo not drawn), the Potency was “inactive”. With `CCCN(CC(=O)Nc1ccccc1C)C(=O)c1ccc(OCC(=O)N2CCOCC2)c(OCC)c1` the Potency was “inactive”. For `CS(=O)(=O)N(Cc1nc2sc3c(c2c(=O)[nH]1)CCCC3)C1CCCCC1`, the Potency was 23.1 µM (active). For `COc1ccc(CNS(=O)(=O)c2cc(-c3cc(C)no3)ccc2C(C)C)cc1`, the Potency was 0.731 µM (active). In the case of `CCOC(=O)C=Cc1ccc(C(=O)OCC)[nH]1`, the Potency is reported as 8.2 µM (active). For `Cc1ccc(NC(=O)CN(C)C(=O)Cn2nnc(-c3ccccc3)n2)cc1`, the Potency was “inactive”. With `CC(C)(CNC(=O)c1cc(=O)[nH]c2ccccc12)N1CCOCC1` the Potency was “inactive”. In the case of `CCOc1ccccc1NC(=S)C(=C([O-])c1ccc2c(c1)OCCO2)[n+]1ccc(CC)cc1`, the Potency is reported as 18.4 µM (active). With `O=C(c1ccc(CN2CCOCC2)cc1)N1CCN(c2ccccc2F)CC1` the Potency was “inactive”. For `Cc1ccccc1CSc1nnc(Cn2c(=O)sc3ccccc32)n1C`, the Potency was “inactive”. In the case of `O=C(COC(=O)c1ccncc1)c1ccccc1`, the Potency is reported as “inactive”. With `COc1ccc(-n2c(SCC(=O)Nc3sc4c(c3C#N)CCCC4)nnc2-c2ccc(O)cc2)cc1` the Potency was “inactive”. For `COc1ncnc2c1ncn2CCCNCCN1CCOCC1`, the Potency was “inactive”. For `N#Cc1cccc(NC(=O)CN2CCCCCC2)c1`, the Potency was “inactive”. For `CCCN1CC=C2C(C#N)=C(N)C(C#N)(C#N)C(c3cc(OC)ccc3OC)C2C1` (stereo not drawn), the Potency was “inactive”. In the case of `CCOC(=O)CSc1nnc(-c2ccncc2)o1`, the Potency is reported as “inactive”. With `CCOC(=O)C(CCOc1cccc(CC)c1)C(=O)OCC` the Potency was “inactive”. For `CN1CCN(S(=O)(=O)c2ccc(NC(=O)c3ccco3)cc2)CC1`, the Potency was “inactive”. For `C=C(C)C1CC=C(CO)CC1` (stereo not drawn), the Potency was “inactive”. In the case of `COc1cc2c(cc1OC)C(Cc1cc(OC)c(OC)cc1[N+](=O)[O-])=NCC2`, the Potency is reported as 11.6 µM (active). In the case of `CC(=O)NCCC(=O)Nc1nc(-c2ccc3c(c2)OCCO3)cs1`, the Potency is reported as “inactive”. With `COC(=O)c1oc2ccc(Br)cc2c1NC(C)=O` the Potency was “inactive”. For `O=C(NCCN1CCOCC1)/C(=C/c1ccc(F)cc1)NC(=O)c1ccccc1`, the Potency was “inactive”. With `COCCCn1c(=O)/c(=C/c2ccccc2OC(C)C)s/c1=C(\C#N)C(=O)Nc1ccc(C(=O)O)cc1` the Potency was 20.6 µM (active). With `Cc1ccc(CN2C(=O)N/C(=C/c3cc(C)n(-c4ccccn4)c3C)C2=O)cc1` the Potency was 23.1 µM (active). In the case of `COc1cccc(NC(=O)CCNS(=O)(=O)c2ccc3c(c2)oc(=O)n3C)c1`, the Potency is reported as “inactive”. For `C=CCn1c(SCC(=O)NC23CC4CC(CC(C4)C2)C3)nc(O)cc1=O`, the Potency was “inactive”.

From PubChem BioAssay AID686978 (National Center for Advancing Translational Sciences (NCATS), 2013)
Potency means the concentration at half of the fitted maximal effect.
